Assay results taken from PubChem BioAssay AID449762 (Southern Research Specialized Biocontainment Screening …, 2010).
The campaign covered roughly 330,000 compounds. About 1,900 (0.58%) were called active. Not shown: some 4% with an inconclusive outcome. Only a sample is shown. Entries with a potency or affinity are not part of this list. Values without a mark were called inactive. Cut-off read from the data, not from the text of the source: inconclusive = inhibition above about 70% without an active follow-up result; inactive = below that.

Assay: M. tuberculosis growth inhibition, HTS (AID 449762);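 note: bacterial growth assessed after seven days of incubation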
Conditions: M. tuberculosis H37Rv growth inhibition, 7H9 media; at 25 µM; active compounds read high

Compound | inhibition [%]
CCN1C(=O)[C@@H]2[C@@H](c3ccc(-c4ccc(C(C)=O)cc4)c(OC)c3)N3CCC[C@@]3(C(=O)OC)[C@@H]2C1=O | 18.4
CC(=O)C[C@H](O)CC(=O)[C@H]1OC(=O)CCCCCCc2ccccc21 | 4.94
CC1(C)CC(=O)C2=C(C1)Nc1ccccc1[S@]2=O | 1.12
COc1ccc(C2=NCCc3cc(OC)c(OC)cc32)cc1OC | 4.26
COc1ccc(CC2(CO)CCN(C/C=C/c3ccccc3OC)CC2)cc1 | 50.6
OCC1(Cc2ccccc2Cl)CCN(C/C=C/c2ccccc2)CC1 | 2.72
Cc1ccc(-n2nc(CC#N)c(C#N)c2N)cc1Cl | -3.34
Cc1ccc2[nH]c(O)c(N=O)c2c1 | -3.5
O=Nc1c(O)[nH]c2ccc(F)cc12 | -7.36
O=C(CSc1cccc[n+]1[O-])Nc1cccc(Oc2ccccc2)c1 | 2.29
O=C(C1CC(=O)N(c2ccc3c(c2)OCCO3)C1)N1CCN(Cc2ccccc2F)CC1 (centres undefined) | -2.42
COc1cccc2sc3ccc(C#Cc4ccc(N)cc4)cc3c(=O)c12 | 39.9
COc1cccc2sc3ccc(C#CC4(O)CCCCC4)cc3c(=O)c12 | 47.6
COc1ccc(S(=O)(=O)Cc2ccc(C(=O)N3CCN(C4CCCCC4)CC3)o2)cc1 | -3.99
COc1ccc(NC(=O)c2ccc(CNc3c(NC4CCCCC4)c(=O)c3=O)cc2)c(OC)c1 | -5.88
CCOc1ccccc1NC(=O)c1ccccc1N(C)S(C)(=O)=O | -4.2
COc1ccc(C2C(C#N)=C(N)N(N(C)C)C3=C2C(=O)CC(C)(C)C3)cc1OC (centres undefined) | 7.78
COc1ccc(C2C(C#N)=C(N)N(Nc3ccccc3)C3=C2C(=O)CC(C)(C)C3)cc1C (centres undefined) | -5.96
CSc1ccccc1OCc1cc(C(=O)NC(C)CCn2cccn2)no1 (centres undefined) | -15.6
Cc1cc(C)n(C(=O)c2ccc([N+](=O)[O-])cc2Cl)n1 | 5.54
Cc1cc(C)n(C(=O)c2ccc([N+](=O)[O-])cc2N)n1 | -4
Cc1nc([N+](=O)[O-])cn1CC(=O)c1ccc(Br)cc1 | 4.4
CC(C)C(=O)c1cn(CC(=O)NCc2ccc3c(c2)OCO3)c2ccccc12 | -5.3
CS(=O)(=O)n1nc(-c2cccnc2)nc1NCc1ccccc1 | 0.47

Compound | inhibition [%]
CC(=O)n1nc(-c2ccccc2)nc1NCc1ccc(N(C)C)cc1 | 0.39
CCN(CC)CC(=O)NCC1(c2ccccc2)CCCC1 | -3.12
O=C(O)C1C2C=CC(C2)C1C(=O)Nc1ccc(C(=O)N2CCCCC2)cc1 (centres undefined) | 1.87
CCOC(=O)C(=O)N=Nc1c(O)n(C)c2ccccc12 | 1.87
Cc1cc(C)n2[nH]c(=O)c(N=Nc3ccccc3)c2n1 | 4.19
COc1cccc(N=Nc2c(=O)[nH]n3c(C)cc(C)nc23)c1 | 0.98
Cc1c(C(=O)N2CCN(C(=O)c3ccccc3)CC2)oc2ccc(F)cc12 | -0.86
COc1ccc(/C=C/C(=O)c2oc3ccc(F)cc3c2C)cc1 | 10.9
CC(=O)c1ccc(OCC(=O)Nc2cccc(S(=O)(=O)N3CCCC3)c2)cc1 | -6.55
O=C(COC(=O)c1cccs1)NCc1ccco1 | -0.65
COc1cc(NC(=O)c2cccs2)c(C(=O)OCC(=O)NCc2ccccc2)cc1OC | -0.2
COc1ccc(COC(=O)c2ccc3c(=O)n4c(nc3c2)CCC4)cc1F | 3.8
COc1cccc(CN(C)C(=O)c2ccc3c(=O)n4c(nc3c2)CCC4)c1OC | 1.09
C[C@H](NC(=O)C1CCN(S(=O)(=O)c2ccccc2)CC1)C(=O)NCc1ccc(Cl)cc1Cl | -1.33
O/C(=C\Sc1nnc(Cc2ccccc2)o1)c1ccc(Br)cc1 | 8.01
O/C(=C\Sc1nnc(Cc2ccccc2)o1)c1ccc(F)cc1 | 7.63
CCC(C)(C)NC(=O)C(c1ccncc1)N(C(=O)c1sc(C)nc1C)c1ccc(C)cc1 (centres undefined) | 3.84
COc1cc(/C=N\NC(=O)c2ccc(Cl)cc2)ccc1Oc1ccc([N+](=O)[O-])cn1 | -6.52
Cc1cccc(-n2c(N)c(-c3nc4ccccc4n3C)c3nc4ccccc4nc32)c1 | 1.57
Cc1nc2ccccc2n1CCc1ccccc1 | -2.95
CNC(=O)CS(=O)(=O)CC(=O)Nc1cc(OC(C)C)c(Cl)cc1Cl | -5.55
O=C(OC(C(=O)Nc1ccc(Cl)c(C(F)(F)F)c1)c1ccccc1)C1=COCCO1 (centres undefined) | 45.5
O=C(Cc1ccccc1)Nc1nccs1 | -6.19
COC(=O)CCC(=O)Nc1nccs1 | 5.49

Compound | inhibition [%]
CCn1c(SCC(=O)Nc2nc(C)c(C)s2)nnc1-c1cccnc1 | -1.86
CC1=NC(C(F)(F)F)(C(F)(F)F)C(C#N)=C(C)N1 | -4.27
C=CCn1cccc(C(=O)Nc2ccc(SC)cc2)c1=O | -0.65
O=C(c1ccccc1)c1nn(-c2ccccc2)c(=O)cc1C(F)(F)F | 13.9
O=C(c1cccc(Cl)c1)c1nn(-c2ccccc2)c(=O)cc1C(F)(F)F | -1.58
CCCCNC(=O)c1c(C)cc(=O)oc1C | -6.73
Oc1ccccc1C1Nc2cccc3cccc(c23)N1 | 6.02
Clc1cccc(Cl)c1C1Nc2cccc3cccc(c23)N1 | 14.4
O=C(CSc1nnnn1-c1ccc(F)cc1F)Nc1ccccc1F | -0.25
CC(=O)NC1=NN(C(C)=O)C(c2ccc(F)cc2)S1 (centres undefined) | -2.18
Cc1onc(-c2ccccc2)c1C(=O)NCc1cccnc1 | -1.76
Cc1cc(=O)oc(C)c1C(=O)NCc1cccnc1 | -7.02
COc1ccc(-c2cc(C(=O)N/N=C(\C)c3cccnc3)c3cc(C)ccc3n2)cc1OC | -3
CCc1nnc(NC(=O)c2ccc(S(=O)(=O)N3CCCC3)cc2)s1 | -0.36
O=C(O)CSc1cccc[n+]1[O-] | -0.1
CN(C(=O)CSc1cccc[n+]1[O-])c1ccccc1 | -7.05
[O-][n+]1ccccc1SCc1ccccc1 | -3.14
O=C(CSc1cccc[n+]1[O-])N1CCCCCC1 | -7.02
CN(C(=O)CS(=O)(=O)c1cn(CC(=O)N2CCCCC2)c2ccccc12)c1ccccc1 | -2.32
O=C(O)C1(P(=O)(c2ccccc2)c2ccccc2)CCCC1 | 0.37
CN(C)CCCNC(=S)N(CCCO)Cc1cc2cc3c(cc2[nH]c1=O)OCO3 | 4.05
COc1ccc(C(CCN2CCN(c3ccccc3)CC2)c2c(OC)cc(OC)c3c(-c4ccccc4)cc(=O)oc23)cc1 (centres undefined) | -5.41
COc1cc(C(CCN2CCCC2)c2c(OC)cc(OC)c3c(-c4ccccc4)cc(=O)oc23)cc(OC)c1OC (centres undefined) | 56.2
COc1ccc(N2C(=O)NC(NS(=O)(=O)c3ccccc3)(C(F)(F)F)C2=O)cc1 (centres undefined) | -5.61

Compound | inhibition [%]
CNC(=O)COC(=O)c1cc(=O)[nH]c2ccccc12 | -5.4
Cc1c2cnn(CC(=O)Nc3cccc(C(F)(F)F)c3)c(=O)c2c(C)n1Cc1ccccc1F | -1.26
O=C(CN1CCOc2ccccc21)N1CCCC1 | -8.18
O=C(CN1C(=O)COc2ccccc21)N1CCCC1 | -0.99
CC(C)c1ccc(NC2CCCN(C(=O)CCN3CCOCC3)C2)cc1 (centres undefined) | 7.93
O=C(Nc1nc(-c2cc(Cl)sc2Cl)cs1)c1ccc(Br)s1 | 1.67
O=C(Nc1nc(-c2cc(Cl)sc2Cl)cs1)c1ccccc1 | -8.95
CCC1CCCCN1C(=O)c1noc(C(C)C)c1[N+](=O)[O-] (centres undefined) | 3.49
CC12CC3(C)CC(C)(C1)CC(C(N)=O)(C2)C3 | -0.48
COc1ccccc1NC(=O)CSCc1cc(=O)n2ccsc2n1 | 3.56
Cc1ccc(C(C)C)c(OCC(O)CNC2CCCC2)c1 (centres undefined) | 9.04
CCN(CCNCC(O)COCc1ccc(Cl)cc1)c1cccc(C)c1 (centres undefined) | 57
Cc1ccc(S(=O)(=O)Cc2ccc(C(=O)NCCCN3CCN(C)CC3)o2)cc1 | -20.7
O=C(Cn1c2ccc(F)cc2c2nc3n(c(=O)c21)CCS3)N1CCCC1 | -4.92
CCN(CC)S(=O)(=O)c1cccc(-c2csc(C)n2)c1 | -1.32
COc1ccc(/C=N/Nc2nnc(C)n2N)cc1OC | 54.6
COc1cc(/C=N\Nc2nncn2N)ccc1OC(C)=O | -2.67
Cc1cccc(C)c1-n1nnnc1SCSc1nnnn1-c1c(C)cccc1C | -0.17
Cc1ccc(C)c(N2C(=O)CC(N3CCN(Cc4ccc5c(c4)OCO5)CC3)C2=O)c1 (centres undefined) | -6.64
O=c1/c(=C\c2ccc(O)cc2)sc2nc(-c3ccccc3)c(-c3ccccc3)n12 | -4.61
CCOC(=O)C1=C(C)N=c2s/c(=C\c3ccc(OCC(=O)O)cc3)c(=O)n2C1c1ccccc1 (centres undefined) | -2.68
COc1cccc(CN(C)C(=O)/C=C/c2ccc(S(=O)(=O)N3CCCCCC3)cc2)c1 | 4.38
